A selection: hits, their analogues and other compounds. The true share with any hit is near 0.51%.
E coli growth-1: inhibitors of Escherichia coli growth; OD600, 23 h; stronger effect = lower value; OD600 absorbance (test concentration not listed); 330,000 tested, 0.21% active; AID 1053175;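 active means OD600 absorbance below the run mean of sample wells minus 3.6 SD, in any replicate, cut at about 0.56 in these data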
Tat export inh: blocks Tat-dependent protein export in E. coli; E. coli MC4100 TorA-mCherry Tat export, fluorescence; inhibition, % at 10 µM; 340,000 tested, 0.036% active;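 active means mean replicate inhibition at least 50% and at least half of replicates individually reaching 50%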;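 further: exported cargo escapes ClpAP degradation while cytoplasmic cargo is degraded and loses fluorescence; 0% = median of neutral control wells and 100% = median of NaSCN control wells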
E coli growth-2: counter-screen for AddAB inhibitors: E. coli growth inhibition; E. coli V3065 growth, OD600 absorbance, 18 h; inhibition, % at 11.9 µM; 330,000 tested, 0.27% active; AID 449728;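 active means inhibition above the campaign's mean inhibition across all tested compounds plus 3 SD, cut at about 9.9% in these data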;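 further: uninfected addAB+ strain grown without phage in ampicillin broth; 0% = DMSO wells and 100% = ciprofloxacin 0.95 µg/ml wells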
AddAB inh: less growth of phage-infected E. coli with AddAB | 330,000 tested, 0.29% active | inhibition, % at 11.9 µM | AID 435030 | E. coli expressing H. pylori AddAB, absorbance growth; in the data active means inhibition above about 12%;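 further: 0% = vehicle wells of infected cells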
phage Ecoli inh: E. coli growth loss with phage present | inhibition, % at 11.9 µM | 360,000 tested, 0.26% active | growth absorbance; in the data active means inhibition above about 11%
Active calls of the source: *; / = no result shown.

SMILES	E coli growth-1	Tat export inh	E coli growth-2	AddAB inh	phage Ecoli inh
CC=C(C)C(=O)OC1c2cc(OC)c(OC)c(OC)c2-c2c(cc3c(c2OC)OCO3)CC(C)[C@]1(C)O (stereo not given in full)	0.67	/	/	/	/
CC[n+]1c(/C=C2\Sc3ccccc3N2C)ccc2cccc(C)c21	0.33*	11	/	/	2
Cc1ncc([N+](=O)[O-])n1CCOC(=O)c1ccccc1	0.63	5	1	2	1
CC(C)C[C@@H]1CN=C(N)N1C[C@@H]1CCCN1C[C@@H](C(C)C)N1C[C@@H](Cc2ccccc2)N(CCCC2CCCC2)C1=N	0.46*	10	1	2	1
CNc1nc(NCc2ccccc2)c2ccccc2n1	0.48*	-7	0	2	4
O=C(NNC(=S)NC(=O)c1cccnc1)c1ccc(Cl)cc1	0.53*	11	-2	-6	-2
CC[C@H]1OC(=O)C[C@@H](O)[C@H](C)[C@@H](O[C@@H]2O[C@H](C)C[C@H](N(C)C)[C@H]2O)[C@@H](CC=O)C[C@@H](C)C(=O)C=C[C@]2(C)O[C@H]2[C@@H]1C	/	/	100*	99*	/
O=C(CNS(=O)(=O)c1ccc(Br)s1)NCc1ccccc1	0.54*	-5	0	2	0
O=C1NCCCC1C(=O)N1CCCCC1 (stereo not given)	0.64	6	1	0	4
COc1cc(C=NNc2nc(Nc3ccccc3)nc(N3CCCCC3)n2)ccc1OCC(=O)O	0.72	/	/	/	/
Cc1cc(O)c2c(c1O)C(=O)[C@]13C(=C2O)C(=O)[C@@H]2[C@@H](O)[C@H]1[C@@H]1[C@H](O)[C@H]3C(=O)C3=C(O)c4c(O)cc(C)c(O)c4C(=O)[C@]312	0.55	27	9.9*	12	/
CC(=NNC(=O)C(=O)Nc1cc(Cl)ccc1Cl)c1ccncc1	0.69	/	/	/	/
Nc1nnc(CC(=O)NN=Cc2ccccc2OCc2ccc(F)cc2)s1	0.63	/	/	/	/
Cc1ccc2cc(C=NNC(=O)CN3CCCCC3)c(Cl)nc2c1	0.7	/	/	/	/
O=C(CCCN1C(=O)S/C(=C\c2ccccc2)C1=O)NNC(=O)c1ccccc1O	/	-5	5	9	10
O=C(CSc1nnc(-c2ccccc2)n1-c1ccc(Cl)cc1)N/N=C/c1ccco1	/	4	11*	-7	4
CC1CN(C(C)CO)C(=O)Cc2cc(NC(=O)CCC(F)(F)F)ccc2OC1CN(C)C(=O)Nc1ccccc1 (stereo not given)	0.73	/	/	/	/
CCCCCCCC(=O)OCC(=O)[C@@]1(O)CCC2C3CCC4=CC(=O)CC[C@]4(C)C3C(O)C[C@@]21C (stereo not given in full)	0.67	/	/	/	/
COc1cccc(C=NNC(=O)C(=O)NN=Cc2cccc(OC)c2O)c1O	0.71	/	/	/	/
CC(C(=O)NC1C(=O)N2C(C(=O)O)=C(CSc3nnnn3C)CSC12)n1cc(Cl)cn1 (stereo not given)	0.5*	-3	1	-1	5
CCn1cc(C(=O)O)c(=O)c2cnc(N3CCN(C(=S)NC(=O)c4ccc(Br)cc4)CC3)nc21	0.46*	/	1	3	/
COc1cc(C=NN=C(N)N)ccc1OCc1ccc(Cl)cc1	0.51*	/	/	/	/
COc1ccc(OC)c(C2C/C(=N/O)C(C)C(c3cc(OC)ccc3OC)N2)c1 (stereo not given)	/	-1	/	/	1
CCc1ccc(Nc2n[n+](-c3ccccc3)c(-c3c(Cl)cccc3Cl)s2)cc1	0.47*	13	8	8	4
CC(C)CC(C(=O)O)N1C(=O)C2C3CC(C2C1=O)C1C(c2ccccc2)c2sc(=O)[nH]c2SC31 (stereo not given)	0.51*	-8	1	4	5
SMILES	E coli growth-1	Tat export inh	E coli growth-2	AddAB inh	phage Ecoli inh
Cc1ccc(NC(=O)C2CCCN(c3ncccn3)C2)cc1F (stereo not given)	0.63	-4	9.8*	7	1
CCCCC(=O)NNC(=S)NC(=O)c1ccc(C)cc1	0.61	-8	-4	-6	1
CCCCCCC(=O)O	0.69	3	1	4	1
O=C(O)c1ccccc1C(=O)Nc1ccc(S(=O)(=O)Nc2nccs2)cc1	0.62	-8	11*	10	8
N=C(N)c1ccc(/C=C/c2ccc(C(=N)N)cc2O)cc1	0.66	76*	4	6	7
C=Cc1ccc(COC(=O)c2cn(CC)c3nc(C)ccc3c2=O)cc1	0.65	2	-1	2	1
C#Cc1ccc(C2C=C(C(=O)NC3CC3)OC(OCc3ccc(CO)cc3)C2)cc1 (stereo not given)	0.7	/	/	/	/
COc1ccc(C)c2sc(=NC(=O)c3ccc(C(C)=O)cc3)n(C)c12	0.66	-7	0	3	2
O=C(Nc1nnc(-c2ccco2)o1)c1ccc(Cl)cc1	0.44*	2	3	9	-2
Cc1c(Cl)c(C(F)F)nn1CC(=O)NC1C(=O)N2C(C(=O)O)=C(CSc3nnnn3C)CSC12 (stereo not given)	0.65	-3	/	/	6
CCN1C(=Cc2ccc3ccccc3[n+]2CC)C=Cc2ccccc21	0.49*	/	/	/	/
CNC(CC(C)C)C(=O)NC1C(=O)NC(CC(N)=O)C(=O)NC2C(=O)NC3C(=O)NC(C(=O)NC(C(=O)O)c4cc(O)cc(O)c4-c4cc3ccc4O)C(O)c3ccc(c(Cl)c3)Oc3cc2cc(c3OC2OC(CO)C(O)C(O)C2OC2C[C@](C)(N)C(O)C(C)O2)Oc2ccc(cc2Cl)C1O (stereo not given in full)	0.4*	-37	0	-3	7
CCOC(=O)N1CCC(N2C(=O)c3ccccc3C2Nc2cc(C(=O)OC)cc(C(=O)OC)c2)CC1 (stereo not given)	0.77	4	1	3	100*
CC(C)c1c(C(=O)N/N=C/c2ccc3c(c2)OCO3)nnn1-c1nonc1N	/	3	-2	5	-2
CC(C)(C)CN1C(N)=NCC1c1ccccc1 (stereo not given)	0.69	/	/	/	/
Cc1nnsc1C(=O)NNc1c(Cl)cccc1Cl	0.48*	6	2	5	3
Cc1ccc(C=NNC(=O)CSc2nnc(-c3ccccc3)n2-c2ccc(Cl)cc2)o1	0.69	/	/	/	/
Cc1ccccc1N1CCN(S(=O)(=O)C[C@]23CCC(CC2NC(=O)C(N)CCS(C)(=O)=O)C3(C)C)CC1 (stereo not given in full)	0.71	/	/	/	/
O=C(Nc1cccnc1)c1ccc(NS(=O)(=O)c2cccc([N+](=O)[O-])c2)cc1	0.31*	-2	0	-3	1
O=C(Nc1cccc(Cl)c1)Nc1nccs1	0.54*	-8	-1	1	2
O=C1C=C(NCc2ccccc2)c2ccccc2C1=O	0.47*	-24	/	/	4
NC1=NCC(Cc2ccc(O)cc2)N1CCCCC1CCCCC1 (stereo not given)	0.45*	/	/	/	/
NC1=NCC(c2ccccc2)N1CCCCC1CCCCC1 (stereo not given)	0.59	/	/	/	/
COc1ccccc1C(=O)Nc1ccc(S(=O)(=O)Nc2nccs2)cc1	0.66	3	-1	2	1
C/C(CC(=O)Nc1cc(C)ccn1)=N\NC(=O)c1cccc(C)c1O	/	3	7	10	11*
COc1cc2cccc(OC)c(=O)c2c(O)c1OC	0.74	-1	-1	0	6

Compound activity (PubChem BioAssay)
